Compound activity (PubChem BioAssay)
IL-1B inflam inh: blocks inflammasome-driven IL-1 beta release | activity change, % at 57.5 µM | 360,000 compounds, 4.7% hits | THP-1 LPS/ATP IL-1B secretion, AlphaLISA, 16 h; hits give low values; in the data active = activity change below about -50%; inconclusive = mostly about -30% to -49%
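THP-1 cells pretreated 1 hr with compounds (up to 57.5 uM final), then stimulated with LPS (250 ng/mL final) plus ATP (1.25 mM final); secreted IL-1B measured by AlphaLISA after 16 hr, decreased signal indicating inhibition.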
TDP1 cell noCPT: qHTS for Inhibitors of human tyrosyl-DNA phosphodiesterase 1 (TDP1): qHTS in cells in absence of CPT; DT40 Tdp1-/- hTDP1 cells, no CPT, ATP luminescence, 48 h; Potency, µM (doses to about 46.2 µM), usual class: inhibitors; 420,000 compounds, 15% hits; AID 686978, 2013; also: nearly all actives have a fitted effect of over 55% in size
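Compound effects on proliferation are scored in DT40 Tdp1-/-;hTDP1 cells in the absence of CPT. ATP levels (CellTiter-Glo luminescence) are recorded after a ≥48 hr, 37 °C incubation.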
HT1080-NT tox: kills 2HG-producing HT-1080-NT fibrosarcoma cells; HT-1080-NT fibrosarcoma viability, CellTiter-Glo ATP luminescence, 48 h; Potency, µM (titrated, usually from 46.1 µM), most hits filed as cytotoxic; 360,000 compounds, 1.6% hits;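 also: NT is the 2HG producing partner of a matched IDH1 knockdown line; nearly all actives have a fitted effect of over 55% in size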
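HT-1080-NT; 750 cells/well; 5% FBS RPMI; 48 h compound, 37 degrees C; CellTiter-Glo luminescence; curve fitting and curve-class assignment.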
12-LOX inh: ALOX12 (human) lipoxygenase inhibition; P18054; purified 12hLO, xylenol orange hydroperoxide absorbance; Potency, µM (doses to about 108 µM), usual class: inhibitors; 580,000 compounds, 1.1% hits; AID 1671190
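Purified human 12hLO at 150 nM in 25 mM Hepes, 0.01% Triton X-100, pH 7.0, preincubated 15 min at room temperature with compound. Reaction started with 40 uM arachidonic acid, 30 min at room temperature. Hydroperoxide measured by Fe-xylenol orange, 573/405 nm absorbance ratio.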
TDP1 cell CPT: growth inhibition of DT40 Tdp1-/-;hTDP1 cells with camptothecin (screen for TDP1 inhibitors). chicken DT40 Tdp1-/-;hTDP1 cells + 20 nM CPT, ATP luminescence, 48 h. Potency, µM (doses to about 46.2 µM), hits mostly inhibitors. 420,000 compounds, 12% hits. AID 686979; also: nearly all actives have a fitted effect of over 55% in size
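Cell growth measured by CellTiter-Glo luminescence after a minimum 48 h, 37 C compound exposure with 20 nM CPT in Tdp1-knockout DT40 cells stably expressing hTDP1, seeded 400/well; qHTS titration format.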
HT1080 IDH1KD tx: toxicity to HT-1080 IDH1 knockdown cells (counter line); HT-1080 IDH1 knockdown viability, ATP luminescence, 48 h; Potency, µM (series often up to 46.1 µM), usual class: cytotoxic; 360,000 compounds, 2% hits; AID 686971
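After a 2 h attachment period, IDH1KD HT-1080 cells took pin-transferred compound for 48 h at 37 °C; ATP-based luminescence after 10 min room-temperature reagent incubation reported viability.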
A number is an active result; n = inactive; u = inconclusive; x = no result given; [ ] = remark or other dose. This excerpt belongs to a sample that is enriched for hits. Unless noted, calls follow the shape of the dose curve; as a rule, active = well fitted curve in the direction sought with a large enough effect; inconclusive = small, poorly fitted or top-dose-only effect, or another doubt; inactive = no such curve, though single readings can be large; an effect the other way counts as inactive or inconclusive.

SMILES	IL-1B inflam inh	TDP1 cell noCPT	HT1080-NT tox	12-LOX inh	TDP1 cell CPT	HT1080 IDH1KD tx
CC(C)(C)NC(=O)CNC(=O)C1CCCCC1	x	x	x	n	x	x
CN(C)c1ccc(NC(=O)CN2CCN(c3ccc([N+](=O)[O-])c4cnccc34)CC2)cc1	x	x	x	n	x	x
O=C(Nc1ccn(Cc2c(F)c(F)c(F)c(F)c2F)n1)c1ccc(COc2ccccc2Cl)cc1	n	u	n[9.24 µM]	n	n	u
COc1cccc(N2C(N)=NC(N)=NC2(C)C)c1	n	1µM	6.5µM	n	5.2µM	2.3µM
CC(C)CCC1CC(CSC(=N)N)OC1=O (configuration not stated)	n	23µM	n	n	u	n
CCC(C)NC(=O)COc1ncnc2ccccc12 (configuration not stated)	x	x	x	n	x	x
Cn1cccc1-c1cc(C(=O)N/N=C/c2cc(Br)ccc2O)[nH]n1	n	4.1µM	u	u	5.8µM	u
O=C(NCc1cccc(Cl)c1)c1cccc(OC2CCN(C(=O)C3CC3)CC2)c1	n	21µM	u	n	29µM	n
C=CCn1cccc(C(=O)Nc2ccc(C)c(C)c2)c1=O	-78	n	n	x	n	n
Cn1c(SSc2ccc(-c3cccnc3)n2C)ccc1-c1cccnc1	-98	u	10µM	u	u	12µM
CC(C)CCN1CCC(C2CCN(Cc3cccnc3)CC2)C1 (configuration not stated)	x	x	x	n	x	x
CN(Cc1ccccc1)C(=O)c1cc(-c2cccc(Cl)c2)n[nH]1	x	x	x	n	x	x
CCOc1cc(/C=N\Nc2ncc(F)c(N3CCOCC3)n2)ccc1Oc1nc(Cl)ncc1F	-83	1.8µM	u	n	5.2µM	u
CNC(=O)COc1ccccc1C(=O)Nc1ccc2c(c1)oc1ccccc12	-69	u	n	n	n	u
CCc1ccc(OCC(=O)Nc2ccc3[nH]ncc3c2)cc1	n	n	n	u	u	n
CCc1ccc(C(=O)NCc2ccc(N3CCN(C)CC3)nc2)o1	x	x	x	n	x	x
CC(=O)OCC1(C)CN(c2ccccc2)N(C(=O)c2ccc(C(C)(C)C)cc2)C1=O (configuration not stated)	n	u	u	n	u	u
COc1ccccc1NC(=O)C1=C(C)Nc2nc(-c3ccc(F)cc3)nn2C1c1ccccn1 (configuration not stated)	x	x	x	n	x	x
N#CCSc1nnc(-c2ccccc2)n1-c1ccc(Cl)cc1	x	x	x	n	x	x
Cc1cc(C)nc(NC2=NC3CCCCC3N2)n1 (configuration not stated)	n	u	n	n	20.6µM	n
COc1ccc(-c2[nH]c(-c3ccc(O)cc3)nc2-c2ccccc2)cc1	x	u	x	u	15µM	x
Cc1cccc(NC(=O)CSCC(=O)Nc2ccc(S(=O)(=O)N3CCCC3)cc2)c1	n	n	n	n	n	n
